AmpC inh no detg – AmpC beta-lactamase inhibition without detergent; P00811; AmpC nitrocefin hydrolysis, absorbance 480 nm, 0.0001% Triton; Potency, µM (doses to about 57.1 µM), inactives show at the highest dose activity change, negative = inhibition, hits mostly inhibitors; 330,000 compounds, 0.52% hits; AID 485341;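 note: plate controls were no compound for no effect and no enzyme for full effect; nearly all actives have a fitted effect of over 20% in size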
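AmpC (5.3 nM in the dispensed reagent) in 20 mM phosphate pH 7.0 with 0.01% (detergent screen) or 0.0001% Triton X-100 was preincubated with compounds for 15 min at room temperature. Nitrocefin was then added from an 800 uM solution, and hydrolysis was followed at 480 nm.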
AMA1-RON2 inh – AMA1-RON2 (P. falciparum) interaction inhibition | AlphaScreen AMA1-biotinylated RON2 peptide binding | Potency, µM (top dose mostly 58.2 µM), for inactives: top-dose activity change, negative = inhibition, hits mostly inhibitors | 360,000 compounds, 0.2% hits;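 note: 0% = vehicle wells and -100% = peptide control; nearly all actives have a fitted effect of over 45% in size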
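AMA1 (3D7) with his tag at 25 nM final met compounds first, then biotinylated RON2 peptide at 25 nM; detection used donor plus acceptor beads, 10 µg/mL apiece, read by AlphaScreen after 30 min at room temperature.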
Giardia FBPA inh-1 – Giardia lamblia aldolase inhibition | A8B2U2 | purified Giardia FBPA | Potency, µM (top dose mostly 59.6 µM), for inactives: at the top dose activity, negative = inhibition, actives largely listed as inhibitors | 290,000 compounds, 0.71% hits; note: nearly all actives have a fitted effect of over 55% in size
Target sequence (A8B2U2 whole entry, looked up): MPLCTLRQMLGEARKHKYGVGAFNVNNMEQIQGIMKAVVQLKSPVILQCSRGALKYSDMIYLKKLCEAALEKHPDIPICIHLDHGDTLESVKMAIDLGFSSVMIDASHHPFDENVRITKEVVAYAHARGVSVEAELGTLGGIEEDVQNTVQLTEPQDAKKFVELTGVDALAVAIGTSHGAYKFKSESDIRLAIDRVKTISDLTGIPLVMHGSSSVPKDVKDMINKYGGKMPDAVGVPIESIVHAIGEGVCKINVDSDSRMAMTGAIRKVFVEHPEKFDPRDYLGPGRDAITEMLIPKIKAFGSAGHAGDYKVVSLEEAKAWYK
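Giardia FBPA (40 nM reagent) was preincubated 10 min at RT with compound (up to 57.5 uM final), then substrate plus GAPDH/TPI/NAD/arsenate coupling system with diaphorase/resazurin was added; resorufin fluorescence (525/598 nm) was read after 20 min.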
LmPK inhibitor – inhibitors of Leishmania mexicana pyruvate kinase; Q27686; Potency, µM (series often up to 57.5 µM), for the others: at the highest dose activity change, negative = inhibition, hits mostly inhibitors; AID 1721; 290,000 compounds, 0.37% hits; purified LmPK, Kinase-Glo ATP luminescence, 1 h
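Purified LmPK (0.1 nM) converted ADP (0.1 mM) to ATP with PEP (0.5 mM) in imidazole buffer pH 7.2 with KCl and MgCl2, 1 h at room temperature. ATP was read by Kinase-Glo luminescence; data normalized to uninhibited and no-enzyme controls.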
AmpC detergent – inhibitors of E. coli AmpC beta-lactamase with detergent | P00811 | AmpC hydrolysis of nitrocefin, absorbance 480 nm, 0.01% Triton | Potency, µM (doses to about 114 µM), for the others: at the highest dose activity change, negative = inhibition, usual class: inhibitors | 370,000 compounds, 0.041% hits | AID 485294;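 note: 0% = no-compound wells and -100% = no-enzyme wells; nearly all actives have a fitted effect of over 25% in size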
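20 mM phosphate pH 7.0 + 0.01% (detergent screen) or 0.0001% Triton X-100; 5.3 nM AmpC reagent; cpd preinc 15 min RT; nitrocefin (800 uM stock) to start; A480 q20 s × 4 min; Activity was normalised to no-enzyme and no-compound control wells.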
Giardia growth – Giardia lamblia growth inhibition; AID 2785; Potency, µM (top dose mostly 57.5 µM), for inactives: top-dose activity change, negative = inhibition, hits mostly inhibitors; shares compounds with Giardia FBPA inh-1; 1,500 compounds, 5% hits; Giardia lamblia trophozoite growth inhibition;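 note: trophozoites exposed to compound for 48 h at 37 °C; nearly all actives have a fitted effect of over 70% in size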
Mammalian tox – toxic to mammalian cells in Giardia aldolase counter-screen; 1,500 compounds, 4% hits; shares compounds with Giardia FBPA inh-1; mammalian cell viability counter-screen, qHTS; Potency, µM (titrated, usually from 57.5 µM), without a hit: at the top dose viability change, negative = toxicity, most hits filed as inhibitors;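 note: Chinese hamster ovary cells used as mammalian cytotoxicity surrogate; viability measured as cellular ATP by luminescence; compound exposure lasted 48 h before reading; nearly all actives have a fitted effect of over 60% in size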
Giardia FBPA inh-2 – confirmation of Giardia fructose-bisphosphate aldolase inhibitors. shares compounds with Giardia FBPA inh-1. purified Giardia aldolase enzyme activity, qHTS. Potency, µM (titrated, usually from 57.5 µM), for inactives: at the highest dose activity change, negative = inhibition, hits mostly inhibitors. 1,500 compounds, 5% hits. AID 2787; note: nearly all actives have a fitted effect of over 45% in size
Rabbit aldolase – selectivity test for Giardia aldolase inhibitors: rabbit aldolase; shares compounds with Giardia FBPA inh-1; Rabbit muscle FBPA enzyme inhibition, selectivity counter-screen; Potency, µM (titrated, usually from 57.5 µM), without a hit: at the top dose activity, negative = inhibition, most hits filed as inhibitors; 1,500 compounds, 4% hits; note: nearly all actives have a fitted effect of over 60% in size
Target sequence (P00883 whole entry, looked up): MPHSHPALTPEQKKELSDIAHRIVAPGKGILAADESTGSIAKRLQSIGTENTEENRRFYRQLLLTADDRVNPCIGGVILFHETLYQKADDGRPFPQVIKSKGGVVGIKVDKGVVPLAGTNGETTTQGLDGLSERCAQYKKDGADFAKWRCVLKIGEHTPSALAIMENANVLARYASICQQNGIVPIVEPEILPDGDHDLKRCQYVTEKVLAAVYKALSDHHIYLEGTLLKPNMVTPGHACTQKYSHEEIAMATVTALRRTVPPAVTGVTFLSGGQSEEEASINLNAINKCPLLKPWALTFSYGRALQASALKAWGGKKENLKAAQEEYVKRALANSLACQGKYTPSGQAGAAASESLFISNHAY
GAPDH counter – GAPDH inhibition flagged for Giardia aldolase hits. GAPDH coupling enzyme counterscreen, biochemical, qHTS. shares compounds with Giardia FBPA inh-1. Potency, µM (titrated, usually from 57.5 µM), without a hit: top-dose activity change, negative = inhibition, usual class: inhibitors. AID 2795. 1,500 compounds, 6% hits; note: nearly all actives have a fitted effect of over 55% in size
Numbers without * were called inactive; ? = inconclusive; · = no result shown; [ ] = remark or other dose. Only some compounds are listed: those with a hit (about 1.3% of all), similar ones and a draw of the others. Calls come from the whole dose curve; as a rule, active = well fitted curve in the direction sought with a large enough effect; inconclusive = small, poorly fitted or top-dose-only effect, or another doubt; inactive = no such curve, though single readings can be large; an effect the other way counts as inactive or inconclusive. Unless noted, % is set by controls: 0 for no effect and ±100 for the full control effect; potency is the fitted concentration of half-maximal effect.

SMILES	AmpC inh no detg	AMA1-RON2 inh	Giardia FBPA inh-1	LmPK inhibitor	AmpC detergent	Giardia growth	Mammalian tox	Giardia FBPA inh-2	Rabbit aldolase	GAPDH counter
C/C(CC1CC(C)(C)OC1=O)=N\NC(N)=S (configuration not stated)	-17%	79%	20µM*	1%	2%	-29%	-12%	5%	5%	3%
CC1(C(=O)NS(=O)(=O)c2ccccc2C(F)(F)F)CCN1C(=O)CCc1cccs1 (configuration not stated)	·	-12%	·	·	·	·	·	·	·	·
NC(=O)[C@@H]1[C@@H]2C(=O)N(c3ccc(F)cc3)C(=O)[C@@H]2[C@H]2C=Cc3ccccc3N21	31%	4%	?	-6%	-6%	·	·	·	·	·
O=C(Nc1nc(-c2ccccn2)cs1)c1cccc(-n2cnnn2)c1	-21%	25%	5µM*	-16%	4%	?	32µM*	1%	-10%	-28%
CCCN1CCN(CCCNC(=O)c2cnn(-c3ccc(F)cc3)c2-n2cccc2)CC1	·	·	·	·	10%	·	·	·	·	·
Cc1ccccc1C(N)c1ccncc1 (configuration not stated)	-6%	11%	14µM*	9%	?	-9%	26%	5%	13%	-2%
COc1ccc(N2CCN(C(=O)c3c(C)oc4ncn(CC(C)C)c(=O)c34)CC2)cc1	·	·	·	·	14%	·	·	·	·	·
COc1cc(C(C)C)c2c(c1)S(=O)(=O)N(COc1cc(=O)n3cccc(OCCN4CCCCC4)c3n1)C2=O	·	·	2%	·	·	·	·	·	·	·
O=C(COC(=O)c1ccc(O)cc1O)N=c1sccn1Cc1ccccc1Cl	-22%	-2%	·	·	-14%	·	·	·	·	·
Cc1ccc(C(=O)NNC(=S)NC(=O)c2ccccc2)cc1	·	40%	·	·	·	·	·	·	·	·
CCc1c(O)nc(SC2CC(=O)N(c3ccc(F)c(Cl)c3)C2=O)[nH]c1=O (configuration not stated)	-32%	18%	3.2µM*	0%	-12%	11%[38.3 µM]	-7%	?	15%	5%
C/C(=N\N1C(=O)CSC1=S)c1ccc(Br)cc1	-16%[11.4 µM]	51%	16µM*	4%	?	-16%	6%	-12%	2%	-6%
CCCCCOc1c(Cl)cc(C(=O)N(Cc2ccc(C)o2)C2CCS(=O)(=O)C2)cc1Cl (configuration not stated)	·	·	·	·	-7%	·	·	·	·	·
O=C(NNC(=S)Nc1ccc(Cl)c(Cl)c1)c1ccccn1	-46%	-75%	14µM*	0%	3%	-15%[10.4 µM]	?	28%	15%	18%
C=CCC1(CC=C)CCCN1C(=O)c1ccc2oc(CCCC)nc2c1	·	13%	·	·	·	·	·	·	·	·
CN1CCN(Cc2c(F)cccc2Cl)CC1	-4%	14µM*	25µM*	2%	0%	72%	14%	-3%	-6%	?
S=C(Nc1ccc2nsnc2c1)N1CCCC1	-6%	13%	6.3µM*	?	-4%	-8%	-6%	?	?	?
CN=c1scc(C)n1/N=C/c1ccc(O)cc1	-21%	-9%	0%	2%	-5%	·	·	·	·	·
COc1ccccc1N1CCN(C(=O)CSc2nc3ccccc3nc2Cc2ccc(F)cc2)CC1	·	·	·	·	23%	·	·	·	·	·
CC(C(Sc1ccccc1N)c1ccccc1)[N+](=O)[O-] (configuration not stated)	-24%	-5%	20µM*	6%	-5%	?	32µM*	5%	9%	-4%
COc1ccccc1N1CCN(CCC(=O)Nc2cccc(Cl)c2)CC1	62%	-5%	-2%	1%	-22%	·	·	·	·	·
CC(C)C[C@H]1CN(CCCC[C@H]2CNC(=O)C(=O)N2CCC2CCCCC2)C(=O)C(=O)N1CC1CCCCC1	·	-6%	·	·	·	·	·	·	·	·
CCOC(=O)C1CCN(Cc2ccccc2C(F)(F)F)CC1	-1%	-18%	-20%	-5%	-2%	·	·	·	·	·
O=C(NCCc1ccccc1)c1ccc(-c2ccc(F)c(F)c2)c2ccoc12	·	35%	·	·	·	·	·	·	·	·
O=C(Nc1sc2c(c1C(=O)O)CCC2)c1ccc(F)cc1	-21%	10%	14µM*	-25%	-3%	?	-14%	-26%	?	?
SMILES	AmpC inh no detg	AMA1-RON2 inh	Giardia FBPA inh-1	LmPK inhibitor	AmpC detergent	Giardia growth	Mammalian tox	Giardia FBPA inh-2	Rabbit aldolase	GAPDH counter
NC(c1csc(Nc2cnccn2)n1)c1ccccc1Cl (configuration not stated)	·	78%	·	·	·	·	·	·	·	·
COCc1cc(=O)[nH]c(=S)[nH]1	-24%	27%	4.5µM*	-2%	2%	?	-4%	5%	1%	13%
CCN1CCCC1Cn1c(-c2ccccc2)nc2c(N3CCOCC3)nc(C)nc21 (configuration not stated)	·	·	3%	·	·	·	·	·	·	·
COc1ccccc1C(=O)NNC(=O)CN(C)S(=O)(=O)c1ccc(Cl)cc1	·	133%	·	·	·	·	·	·	·	·
CC(=O)N1CCc2cc(S(=O)(=O)CCC(=O)Nc3ccc(C)cc3Br)ccc21	·	·	·	·	0%	·	·	·	·	·
Cc1ccc(CN2CCCn3nc(C(=O)NCCc4ccc(Cl)cc4)cc3C2=O)cc1	·	·	·	·	25%	·	·	·	·	·
Cc1ccc(CN2CCC(N3CC(C)OC(C)C3)CC2)cc1 (configuration not stated)	-13%	-24%	16µM*	-5%	-4%	?	5%	3%	5%	1%
O=C(NC(=S)N(CCO)Cc1ccccc1)c1ccc(S(=O)(=O)N2CCCC2)cc1	-33%	55%	8.9µM*	4%	?	0%[10.4 µM]	7%	4%	8%	10%
CCOc1ccc(NC(=O)NCc2ccccn2)cc1	-22%	-5%	-4%	5%	?	·	·	·	·	·
Cc1ccc(NC(=O)CN(C)CC(=O)Nc2ccccc2Oc2ccccc2)cc1	25%	-3%	13µM*	-14%	1%	-26%	-5%	-1%	-3%	3%
O=C(O)Cn1c2c(c3ccccc31)CSc1ccc(Cl)cc1-2	-53%	-3%	7.1µM*	1%	-11%	0%[10.4 µM]	2%	17%	13%	16%
N#CCCN(CCC#N)S(=O)(=O)c1ccc(C(=O)Nc2nnc(C3=COCCO3)o2)cc1	-12%	64%	16µM*	2%	2%	?	15%	5%	16%	2%
